# GPR151 ag: activators of human GPR151; PathHunter beta-arrestin GPR151 cells, luminescence; 650,000 tested, 1% active; Q8TDV0; activation, % at 11.2 µM; in the data active = activation above about 4.9%;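 also: 0% = median of compound wells and 100% = cells with positive control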
# MITF primary: inhibitors of human MITF. O75030. AlphaScreen MITF homodimerization, bead proximity signal. inhibition, % at 2.6 µM. 650,000 tested, 0.91% active. AID 1259374; in the data active = inhibition above about 50%;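 also: 0% = vehicle wells with protein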
# FBW7 activator: activators of human E3 ligase FBW7 | 650,000 tested, 0.13% active | normalized activity (activation), % at 26.1 µM | AID 1259310 | AlphaScreen FBW7–phospho-cyclin E peptide binding, activator screen; in the data active = normalized activity above about 1.9%;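 also: purified mutant Fbw7 with reduced substrate affinity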
# TEAD-YAP block: TEAD-YAP interaction inhibition | HEK-TIYL cells, TEAD-Gal4/YAP UAS-luciferase luminescence | inhibition, % at 9.12 µM | 640,000 tested, 1.4% active; in the data active = inhibition above about 32%;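 also: 0% = median of test compound wells and 100% = reference inhibitor wells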
# GPR151 confirm: confirmation of human GPR151 activators; shares compounds with GPR151 ag; GPR151 PathHunter beta-arrestin cells, luminescence, 90 min; % of EA-reagent control over plate median; activation, % at 11.2 µM; 6,700 tested, under 10 active; AID 1508609;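 active = mean percent activation across replicates above the confirmation screen cutoff of 4.91%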
# GPR119 ag: activates human GPR119 in a GPR151 counter-screen; activation, % at 11.2 µM; 6,700 tested, 0.3% active; AID 1508611; shares compounds with GPR151 ag; GPR119 PathHunter beta-arrestin cells, luminescence, 90 min; 0 = compound-well median, 100 = enzyme-acceptor control;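 active = mean percent activation in the counterscreen above 29.09%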;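 also: counterscreen on off-target GPR119 to flag nonselective hits from the GPR151 activator screen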
# Target sequence (Q8TDV5 whole entry, looked up): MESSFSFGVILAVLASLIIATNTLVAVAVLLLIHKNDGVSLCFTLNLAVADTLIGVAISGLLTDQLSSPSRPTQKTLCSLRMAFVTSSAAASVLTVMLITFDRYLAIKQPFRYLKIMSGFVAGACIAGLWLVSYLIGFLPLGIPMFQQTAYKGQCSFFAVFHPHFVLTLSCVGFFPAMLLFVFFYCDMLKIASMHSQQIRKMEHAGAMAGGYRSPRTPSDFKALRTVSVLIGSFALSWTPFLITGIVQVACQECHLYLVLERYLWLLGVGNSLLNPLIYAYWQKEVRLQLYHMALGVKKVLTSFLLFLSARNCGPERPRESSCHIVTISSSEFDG
# * = called active by the depositor; . = no result given. Most compounds without a hit are left out; they make up all but 3.5% or so of the library.
SMILES,GPR151 ag,MITF primary,FBW7 activator,TEAD-YAP block,GPR151 confirm,GPR119 ag
O=C(Nc1ccccc1C(=O)c1ccccc1)c1ccc(Nc2nc(-c3ccccc3)c3cc(Cl)ccc3n2)cc1,8.5*,-3.1,-0.1,-1.1,1.1,15.5
O=C(Cn1nnc(-c2ccccc2NC(=O)c2ccc(F)cc2)n1)NCc1ccco1,-0.6,8.3,0.4,15.2,.,.
O=C(Nc1ccc(-c2nc3c(ccc4ccccc43)[nH]2)cc1)c1ccc([N+](=O)[O-])cc1,1.2,-10.6,0.0,-10.6,.,.
CCn1c(SCc2cccnc2)nnc1C1CCN(C(=O)N2CCOCC2)CC1,0.5,4.9,0.4,6.0,.,.
CC1CCc2nc(NC(=O)c3ccccc3S(C)(=O)=O)sc2C1 (centres undefined),-0.5,2.5,0.0,-1.0,.,.
O=C(CN1CCCC(O)C1)N1c2ccccc2Sc2ccc(C(F)(F)F)cc21 (centres undefined),9.5*,23.4,0.1,2.1,-0.1,-4.5
CCOC(=O)CNc1ccc(Cc2cccc(NCC(=O)OCC)c2)cc1,-0.4,9.0,0.4,-9.2,.,.
COC(=O)CN1C(=O)Nc2ccc(Br)cc2C1c1ccccc1Cl (centres undefined),14.9*,2.1,0.2,0.5,0.5,4.1
CC(=O)Nc1ccc(Nc2nc(Nc3ccc(N4CCOCC4)cc3)nc3c2ncn3-c2ccccc2)cc1,-1.8,8.4,0.0,-2.2,.,.
COc1cc(CN2CCc3nnc(CCc4ccccc4)n3CC2)cc(OC)c1O,0.7,12.3,0.0,1.7,.,.
CCOC(=O)CSc1nc(-c2cccs2)cc(C(F)(F)F)c1C#N,-0.3,-0.1,0.1,6.4,.,.
O=C(NC1CC1)c1cnc(N2CCN(c3ccccn3)CC2)s1,5.0*,9.9,0.0,-17.1,0.6,3.5
COc1ccc(CCNC(=O)c2cnc(Nc3nccc4ccccc34)s2)cc1,5.8*,18.1,0.1,0.2,-0.1,-7.9
CCCCC(=O)NC(c1ccc(N(CC)CC)cc1)c1ccc2cccnc2c1O (centres undefined),1.3,15.2,-0.5,25.0,.,.
CC(NC(=O)CSc1nc2ccccc2c(=O)n1CCCO)c1ccccc1 (centres undefined),6.5*,8.8,0.3,6.0,0.3,-1.5
CC(=O)Nc1cc(-c2cccc(Br)c2)nn1-c1ccccc1,5.3*,6.3,-0.1,6.2,-0.9,-4.4
Cc1nc2sccn2c1CN1CCN(CCc2ccccc2)C(CCO)C1 (centres undefined),-2.1,19.3,0.2,-5.1,.,.
COc1cc(OC)cc(C(=O)N2CCN(Cc3cc(OC)c(OC)c(OC)c3)CC2)c1,-1.0,29.0,-0.1,4.8,.,.
CC(C)(C)c1ccc(-c2ccc(OCCN3CCOCC3)nc2)cc1,5.8*,-1.9,-0.6,58.2*,-0.8,4.0
CC(=O)Nc1c(C(=O)c2ccc(Oc3ccccc3)cc2)oc2ccccc12,7.4*,-13.1,0.1,-0.9,1.6,6.6
OC(CNC1CCCC1)COCc1ccccc1Cl (centres undefined),0.3,26.1,-0.1,5.3,.,.
Cc1cc(NC(=O)COc2cc(F)ccc2[N+](=O)[O-])n(-c2ccccc2)n1,14.8*,-8.3,0.0,-0.5,-0.9,-10.5
CCOc1ccc(N/C=C\C(=O)c2ccc(F)cc2)cc1,2.3,-0.5,0.1,-54.1,.,.
COc1cccc(NC(=O)C2CCCN2S(=O)(=O)c2cccc3cccnc23)c1 (centres undefined),7.3*,5.0,0.2,-21.1,0.0,-0.2
COc1cc(Nc2nc(-c3ccc(N4CCOCC4)nc3)nc3c2ncn3Cc2ccc(C(F)(F)F)cc2)cc(OC)c1OC,6.6*,8.1,0.3,-6.7,-0.5,-6.9
SMILES,GPR151 ag,MITF primary,FBW7 activator,TEAD-YAP block,GPR151 confirm,GPR119 ag
CCCCOc1ccccc1NC(=O)/C=C/c1ccc(-c2ccccc2)cc1,5.3*,2.2,0.0,-7.7,-0.8,7.3
O=C(NC1CCCC1)C(c1ccncc1)N(C(=O)NCc1cccs1)c1ccncc1 (centres undefined),10.3*,-10.6,0.0,-11.6,0.5,2.0
O=C(O)C1CSC(c2ccsc2)N1 (centres undefined),5.3*,23.4,0.7,2.4,-0.3,-2.3
COC(=O)c1cnn(C(=O)c2ccc(OC)cc2)c1N,6.2*,5.7,0.1,-3.6,-0.2,-0.2
CCn1c(N)c(C(=O)NCC2CCCO2)sc1=S (centres undefined),5.6*,-18.1,0.1,-4.7,0.8,7.2
CC(=O)CCc1ccc(OCCCCN2CCN(C)CC2)cc1,0.6,-5.0,-0.1,4.8,.,.
COc1cccc(C(=O)Nc2cc(C)on2)c1,-4.2,4.0,0.1,-20.4,.,.
O=C(N/N=C\c1ccc(F)cc1)c1ccccn1,-3.8,7.7,-0.4,-8.3,.,.
CC(C)C1Oc2ccccc2N(CC(=O)NCCCN2C(C)CCCC2C)C1=O (centres undefined),5.0*,17.7,0.1,11.8,-0.3,-2.8
CN1CCC(N(C(=O)CCC(=O)O)C2CC2)CC1,8.8*,-3.2,-0.2,4.0,-0.9,-7.6
NC(=O)CSc1nc2cc3c(cc2c(=O)n1CCC(=O)NCc1ccc2c(c1)OCO2)OCO3,-0.2,-1.5,-0.1,0.1,.,.
Cc1ccc(NC(=O)/C(=C/c2cccc([N+](=O)[O-])c2)NC(=O)c2cccs2)c(Br)c1,6.9*,16.4,0.3,4.2,5.5*,-4.4
CC1Cc2ccccc2N1C(=O)c1ccc2nc(N3C(=O)CCC3=O)sc2c1 (centres undefined),-1.3,11.1,0.2,-8.6,.,.
CS(=O)(=O)N(CC(=O)N1CCCC1)c1ccc2c(c1)OCCO2,9.5*,6.3,0.0,9.2,-0.8,-10.3
Cc1ccc(NC(=O)/C(C#N)=C/c2cc3c(cc2Cl)OCO3)c([N+](=O)[O-])c1,0.4,2.2,-0.2,-13.4,.,.
O=C(NCCC12CC3CC(CC(C3)C1)C2)c1ccc(S(=O)(=O)N2CCOCC2)cc1,2.8,15.3,0.0,2.5,.,.
CC(=O)c1c(C)[nH]c(C(=O)OCC(=O)Nc2ccc(Br)cc2F)c1C,5.0*,-7.6,-0.2,6.9,-0.2,2.6
O=C(NCCCN1CCCCCC1)C(c1ccccc1)C1CCCCC1 (centres undefined),5.3*,-8.8,-0.2,.,-0.2,0.8
CCOc1ccc(C=Nc2ccc(C(C)=O)cc2)c(O)c1,5.6*,4.8,-0.1,-32.5,-1.3,-13.1
C=CCc1cccc(/C=N/NC(=O)CNc2cccc(Cl)c2)c1O,1.6,-4.9,0.0,9.4,.,.
CCOC(=O)CSc1nc2sc3c(c2c(=O)n1Cc1ccccc1)CCCCC3,-1.1,15.2,0.4,-6.5,.,.
CCCNc1ccc2ncc(-c3cccnc3)n2n1,0.0,14.0,0.0,8.3,.,.
CC(C)n1cnc2c(NC3CCN(Cc4ccccc4)CC3)nc(Nc3ccccc3)nc21,-0.1,7.7,-0.2,15.4,.,.
Cc1ccc(C(=O)c2cc([N+](=O)[O-])ccc2N2CCOCC2)cc1,-0.2,9.7,0.1,8.6,.,.
COCCOC(=O)c1c(N)sc(C(N)=O)c1C,8.5*,-4.4,0.0,3.0,-0.4,-2.7

# Assay outcomes (PubChem BioAssay)
